Measurements published in PubChem BioAssay (Tox21).
Records with an inconclusive call do not appear. Entries that show only a call come without a potency. A number with no mark means an inactive call. The source made the active and inactive calls. Unless noted, calls follow the shape of the dose curve; as a rule, active = well fitted curve in the direction sought with a large enough effect in the repeat runs; inconclusive = weak or mixed curves; inactive = no such curve, though single readings can be large; an effect the other way counts as inactive or inconclusive.

Assays:
[1] = target: Peroxisome proliferator-activated receptor gamma (Homo sapiens) (UniProt P37231); assay: qHTS assay to identify small molecule antagonists of the peroxisome proliferator-activated receptor gamma (PPARg) signaling pathway (AID 743191; calls by dose curve; also: series mostly up to about 63 µM; nearly all actives have a fitted effect of over 30% in size)
Chain of Peroxisome proliferator-activated receptor gamma (Homo sapiens) (P37231 whole entry, looked up): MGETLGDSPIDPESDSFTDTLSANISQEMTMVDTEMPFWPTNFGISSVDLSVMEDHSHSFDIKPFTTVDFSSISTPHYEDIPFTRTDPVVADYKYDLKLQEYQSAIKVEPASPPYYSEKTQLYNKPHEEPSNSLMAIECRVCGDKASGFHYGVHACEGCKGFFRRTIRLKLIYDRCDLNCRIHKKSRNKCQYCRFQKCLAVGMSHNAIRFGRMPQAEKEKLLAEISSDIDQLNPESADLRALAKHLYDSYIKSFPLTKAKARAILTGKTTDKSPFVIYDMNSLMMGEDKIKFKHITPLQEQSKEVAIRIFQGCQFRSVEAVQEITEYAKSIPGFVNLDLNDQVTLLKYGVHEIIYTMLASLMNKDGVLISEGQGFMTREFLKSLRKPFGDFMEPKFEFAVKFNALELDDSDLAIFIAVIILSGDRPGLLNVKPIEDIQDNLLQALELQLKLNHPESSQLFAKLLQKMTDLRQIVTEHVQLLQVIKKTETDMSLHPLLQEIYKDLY
How it was run: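 Beta-lactamase reporter under UAS control in HEK293H PPARg-bla cells; compound treatment 17 h at 37C. Read-out: fluorescence intensity after 1 h room-temperature incubation with LiveBLAzer B/G FRET substrate.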

[2] = qHTS assay to identify small molecule antagonists of the peroxisome proliferator-activated receptor gamma (PPARg) signaling pathway - cell viability counter screen (AID 743194); also: nearly all actives have a fitted effect of over 55% in size
How it was run: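 Viability was measured as CellTiter-Glo luminescence in GeneBLAzer PPARg UAS-bla HEK293H cells. These cells had been exposed 17 h at 37 C to compounds together with rosiglitazone at 50 nM final, with the beta-lactamase readout taken in the same wells.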

[3] = qHTS assay for small molecule agonists of the antioxidant response element (ARE) signaling pathway (AID 743202; active = well fitted activation curve with a large enough effect in the signal ratio in the repeat runs, not every such curve was filed as active; the % refers to the signal ratio)
How it was run: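 After 16 hours of compound treatment at 37 C, HepG2 cells with a stably integrated ARE-driven beta-lactamase reporter were loaded 2 hours at room temperature with LiveBLAzer B/G FRET substrate and fluorescence intensity measured.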

[4] = qHTS assay for small molecule agonists of the antioxidant response element (ARE) signaling pathway - cell viability counter screen (AID 743203; calls by dose curve; also: nearly all actives have a fitted effect of over 55% in size)
How it was run: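 Cytotoxicity was tested in parallel with the ARE reporter screen. ARE-bla HepG2 cells were exposed to compounds for 16 hrs, and viability was taken from CellTiter-Glo luminescence.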

[5] = qHTS assay for small molecule activators of the heat shock response signaling pathway - cell viability counter screen (AID 743209); also: nearly all actives have a fitted effect of over 50% in size
How it was run: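 Cytotoxicity counter screen run in parallel with the HSE beta-lactamase reporter, using the same wells. HeLa HSE-bla cells received compound for 5 h at 37 C; ATP-based CellTiter-Glo luminescence was measured after 30 min at room temperature.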

[6] = qHTS assay for small molecule activators of the heat shock response signaling pathway (AID 743210; active = well fitted activation curve with a large enough effect in the signal ratio in the repeat runs, with a control signal flat, not every such curve was filed as active; the % refers to the signal ratio; also: series mostly up to about 63 µM)
How it was run: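 Compound exposure lasted 5 h at 37 C in HeLa cells carrying a heat-shock-element-driven beta-lactamase reporter. Read-out: fluorescence intensity after 2.5 h room-temperature loading with LiveBLAzer B/G FRET substrate.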

[7] = qHTS assay to identify small molecule agonists of the peroxisome proliferator-activated receptor delta (PPARd) signaling pathway - cell viability counter screen (AID 743211); also: nearly all actives have a fitted effect of over 55% in size
How it was run: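 Tox21 library compounds, delivered in DMSO, were incubated 17 h with PPARd-bla HEK293H cells; cytotoxicity was taken from CellTiter-Glo luminescence read 30 min after reagent addition.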

[8] = target: Peroxisome proliferator-activated receptor delta (Homo sapiens) (UniProt Q03181); assay: qHTS assay to identify small molecule agonists of the peroxisome proliferator-activated receptor delta (PPARd) signaling pathway (AID 743212; calls by dose curve)
Chain of Peroxisome proliferator-activated receptor delta (Homo sapiens) (Q03181 whole entry, looked up): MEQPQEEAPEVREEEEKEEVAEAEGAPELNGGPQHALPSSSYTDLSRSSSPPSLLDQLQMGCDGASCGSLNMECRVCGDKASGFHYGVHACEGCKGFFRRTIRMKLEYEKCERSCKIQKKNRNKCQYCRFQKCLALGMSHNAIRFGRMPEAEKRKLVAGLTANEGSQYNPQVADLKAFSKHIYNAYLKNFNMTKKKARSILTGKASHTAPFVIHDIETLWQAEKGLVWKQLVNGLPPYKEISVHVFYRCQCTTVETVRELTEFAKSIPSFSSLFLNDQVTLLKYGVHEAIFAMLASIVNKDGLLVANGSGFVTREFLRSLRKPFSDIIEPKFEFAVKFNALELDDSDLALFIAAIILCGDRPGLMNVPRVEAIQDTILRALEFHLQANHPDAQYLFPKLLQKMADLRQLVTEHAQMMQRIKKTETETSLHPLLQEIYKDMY
How it was run: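 Beta-lactamase reporter readout: a ratiometric FRET signal from the LiveBLAzer substrate after 2 h at room temperature. Compound exposure at 37 °C in PPARδ-bla HEK293H cells driven by an upstream activator sequence.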

[9] = target: Peroxisome proliferator-activated receptor delta (Homo sapiens) (UniProt Q03181); assay: qHTS assay to identify small molecule antagonists of the peroxisome proliferator-activated receptor delta (PPARd) signaling pathway (AID 743215; active = well fitted inhibition curve with a large enough effect in the signal ratio in the repeat runs, not every such curve was filed as active; the % refers to the signal ratio;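 also: cells stimulated with agonist L165041 at 300 nM final during compound exposure; series mostly up to about 62 µM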)
How it was run: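 Cells: HEK293H with a UAS-driven beta-lactamase reporter responsive to PPARd. Compounds were co-added with L165041 (300 nM, final) and incubated 17 h at 37 C before a 2 h room-temperature FRET substrate step and fluorescence reading.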

[10] = target: Bile acid receptor (Homo sapiens) (UniProt Q96RI1); assay: qHTS assay to identify small molecule antagonists of the farnesoid-X-receptor (FXR) signaling pathway (AID 743217; active = well fitted inhibition curve with a large enough effect in the signal ratio in the repeat runs, not every such curve was filed as active; the % refers to the signal ratio)
Chain of Bile acid receptor (Homo sapiens) (Q96RI1 whole entry, looked up): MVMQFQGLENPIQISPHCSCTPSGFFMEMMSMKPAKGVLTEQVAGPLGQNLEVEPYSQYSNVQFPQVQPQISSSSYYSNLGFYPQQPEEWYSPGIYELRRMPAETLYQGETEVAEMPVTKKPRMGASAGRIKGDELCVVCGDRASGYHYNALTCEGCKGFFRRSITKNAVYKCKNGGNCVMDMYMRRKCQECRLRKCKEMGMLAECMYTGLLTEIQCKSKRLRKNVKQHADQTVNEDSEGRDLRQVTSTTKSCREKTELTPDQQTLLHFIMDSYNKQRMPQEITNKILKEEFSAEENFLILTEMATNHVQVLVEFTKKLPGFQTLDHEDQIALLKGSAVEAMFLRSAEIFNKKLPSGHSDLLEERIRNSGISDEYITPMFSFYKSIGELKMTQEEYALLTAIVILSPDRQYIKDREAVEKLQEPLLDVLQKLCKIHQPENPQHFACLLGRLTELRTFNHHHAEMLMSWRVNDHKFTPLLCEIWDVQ
How it was run: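 Cells carrying a UAS-driven beta-lactamase reporter (GeneBLAzer FXR-UAS-bla HEK 293T) were plated and rested 5 h at 37 °C. Compounds in DMSO were added alongside chenodeoxycholic acid agonist at 50 uM final and left 16 h at 37 °C before FRET substrate readout.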

[11] = qHTS assay to identify small molecule agonists of the farnesoid-X-receptor (FXR) signaling pathway - cell viability counter screen (AID 743218); also: nearly all actives have a fitted effect of over 45% in size; also: potency is read from the fitted curve at half-maximal effect
How it was run: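 Cells were seeded, left 5 h at 37 C and 5% CO2, then dosed with compound in DMSO for 16 h. After the beta-lactamase FRET read, CellTiter-Glo was added and luminescence measured 30 min later.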

[12] = target: Bile acid receptor (Homo sapiens) (UniProt Q96RI1); assay: qHTS assay to identify small molecule agonists of the farnesoid-X-receptor (FXR) signaling pathway (AID 743220; active = well fitted activation curve with a large enough effect in the signal ratio in the repeat runs, not every such curve was filed as active; the % refers to the signal ratio)
How it was run: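 FXR-UAS-bla HEK 293T cells carrying a UAS-driven beta-lactamase reporter were plated for 5 h at 37C/5% CO2, then exposed to DMSO-dissolved Tox21 10K compounds for 16 h at 37C. A LiveBLAzer B/G FRET substrate was loaded for 2 h at room temperature before fluorescence reading.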

[13] = qHTS assay to identify small molecule antagonists of the farnesoid-X-receptor (FXR) signaling pathway - cell viability counter screen (AID 743221; active = well fitted cell-killing curve with a large enough effect in the repeat runs, not every such curve was filed as active; also: nearly all actives have a fitted effect of over 50% in size)
How it was run: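 Cytotoxicity is taken from ATP luminescence (CellTiter-Glo, 30 min, room temperature) in FXR-bla HEK 293T cells previously incubated 16 h at 37 C with compound and chenodeoxycholic acid at 50 uM final.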

[14] = target: Vitamin D3 receptor (Homo sapiens) (UniProt P11473); assay: qHTS assay to identify small molecule agonists of the vitamin D receptor (VDR) signaling pathway (AID 743222; calls by dose curve)
Chain of Vitamin D3 receptor (Homo sapiens) (P11473 whole entry, looked up): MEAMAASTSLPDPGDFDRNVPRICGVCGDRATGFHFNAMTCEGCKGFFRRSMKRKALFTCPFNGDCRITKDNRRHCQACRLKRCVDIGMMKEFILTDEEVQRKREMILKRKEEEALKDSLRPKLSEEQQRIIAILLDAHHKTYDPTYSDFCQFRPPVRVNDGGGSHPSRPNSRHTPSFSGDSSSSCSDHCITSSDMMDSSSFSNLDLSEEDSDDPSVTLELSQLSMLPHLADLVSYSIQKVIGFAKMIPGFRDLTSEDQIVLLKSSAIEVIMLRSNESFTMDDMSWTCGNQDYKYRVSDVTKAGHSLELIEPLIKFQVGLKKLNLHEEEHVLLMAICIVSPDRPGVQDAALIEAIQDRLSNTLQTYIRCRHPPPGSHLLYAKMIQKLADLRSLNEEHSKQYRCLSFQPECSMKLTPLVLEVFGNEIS
How it was run: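 Cells carrying a VDR-driven beta-lactamase reporter are seeded at 2,000 per well and rested 4 h. Compounds in DMSO are added for 16 h at 37C, and FRET substrate fluorescence is measured after 2 h at room temperature.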

[15] = target: Vitamin D3 receptor (Homo sapiens) (UniProt P11473); assay: qHTS assay to identify small molecule antagonists of the vitamin D receptor (VDR) signaling pathway (AID 743223; active = well fitted inhibition curve with a large enough effect in the signal ratio in the repeat runs, not every such curve was filed as active; the % refers to the signal ratio)
How it was run: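 Quantitative HTS in VDR-bla reporter cells stimulated with 1alpha,25-dihydroxyvitamin D3, 3 nM final. Compound exposure 16 h, 37C, 5% CO2. Read-out: beta-lactamase FRET substrate fluorescence, 2 h RT.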

[16] = qHTS assay to identify small molecule antagonists of the peroxisome proliferator-activated receptor delta (PPARd) signaling pathway - cell viability counter screen (AID 743213); also: nearly all actives have a fitted effect of over 50% in size
How it was run: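 PPARd-bla HEK293H cells (3000/well) got compound plus 300 nM L165041 agonist for 17 h at 37 C. Viability in the same wells came from CellTiter-Glo luminescence after 30 min at room temperature.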

[17] = target: Aryl hydrocarbon receptor (Homo sapiens) (UniProt P35869); assay: qHTS assay to identify small molecule that activate the aryl hydrocarbon receptor (AhR) signaling pathway (AID 743085);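 also: HG2L7.5c1 human HepG2 liver cells with stably integrated DRE-driven firefly reporter; series mostly up to about 70 µM; nearly all actives have a fitted effect of over 15% in size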
Chain of Aryl hydrocarbon receptor (Homo sapiens) (P35869 whole entry, looked up): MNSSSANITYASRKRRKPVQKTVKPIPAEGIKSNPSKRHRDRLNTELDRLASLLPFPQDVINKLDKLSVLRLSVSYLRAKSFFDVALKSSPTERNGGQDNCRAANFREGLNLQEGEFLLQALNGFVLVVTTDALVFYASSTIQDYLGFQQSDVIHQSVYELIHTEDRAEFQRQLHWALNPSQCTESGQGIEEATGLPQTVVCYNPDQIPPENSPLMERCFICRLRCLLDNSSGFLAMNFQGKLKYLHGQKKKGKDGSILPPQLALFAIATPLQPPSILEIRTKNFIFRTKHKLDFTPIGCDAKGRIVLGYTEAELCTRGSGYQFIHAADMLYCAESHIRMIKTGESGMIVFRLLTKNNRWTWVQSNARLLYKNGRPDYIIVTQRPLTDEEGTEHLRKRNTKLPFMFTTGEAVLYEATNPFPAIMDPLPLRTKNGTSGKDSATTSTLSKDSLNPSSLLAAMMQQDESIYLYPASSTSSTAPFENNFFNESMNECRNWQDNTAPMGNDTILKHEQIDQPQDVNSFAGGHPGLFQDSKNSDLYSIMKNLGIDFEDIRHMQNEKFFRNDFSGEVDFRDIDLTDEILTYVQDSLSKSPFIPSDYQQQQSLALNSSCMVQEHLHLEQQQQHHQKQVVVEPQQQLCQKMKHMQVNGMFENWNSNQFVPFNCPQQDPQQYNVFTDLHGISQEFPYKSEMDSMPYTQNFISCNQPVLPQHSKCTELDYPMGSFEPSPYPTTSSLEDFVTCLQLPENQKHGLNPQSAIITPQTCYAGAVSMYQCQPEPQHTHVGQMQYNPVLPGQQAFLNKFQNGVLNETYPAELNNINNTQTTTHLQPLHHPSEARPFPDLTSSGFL
How it was run: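 A multiplexed format paired cell viability (CellTiter-Fluor fluorescence) with AhR-dependent luciferase output (ONE-Glo luminescence) in the same wells of HepG2 DRE-luc cells after 24 h compound exposure at 37C.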

[18] = qHTS assay to identify small molecule that activate the aryl hydrocarbon receptor (AhR) signaling pathway - cell viability counter screen (AID 743086);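 also: HepG2 liver cells carrying the AhR DRE luciferase reporter; series mostly up to about 70 µM; nearly all actives have a fitted effect of over 45% in size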
How it was run: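 Cytotoxicity counter screen: CellTiter-Fluor signal (30 min, 37 C) in 4000 HepG2 cells/well carrying the DRE-luciferase reporter, following 24 h compound exposure at 37 C.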

[19] = target: Peroxisome proliferator-activated receptor gamma (Homo sapiens) (UniProt P37231); assay: qHTS assay to identify small molecule agonists of the peroxisome proliferator-activated receptor gamma (PPARg) signaling pathway (AID 743094; active = well fitted activation curve with a large enough effect in the signal ratio in the repeat runs, not every such curve was filed as active; the % refers to the signal ratio)
How it was run: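 Cells from the PPARg UAS-bla HEK293H line are plated and incubated 5 h at 37C. Compounds in DMSO are pinned in and left 17 h at 37C. LiveBLAzer B/G substrate is then added for 1 h at room temperature before fluorescence is measured.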

[20] = qHTS assay to identify aromatase inhibitors - cell viability counter screen (AID 743084);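 also: cells stimulated with testosterone during compound exposure; nearly all actives have a fitted effect of over 55% in size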

Row | SMILES | Potency [1] | outcome [2] | Potency [3] | outcome [4] | outcome [5] | outcome [6] | outcome [7] | outcome [8] | outcome [9] | outcome [10] | Potency [11] | outcome [12] | outcome [13] | outcome [14] | outcome [15] | outcome [16] | Potency [17] | Potency [18] | outcome [19] | Potency [20]
1 | c1ccccc1 | inactive | inactive | inactive | inactive | inactive | inactive | inactive | inactive | inactive | inactive | inactive | inactive | inactive | inactive | inactive |  |  |  |  | 
2 | CCCCCCCCCCCCCCCCCCN(C)C |  | inactive | inactive | inactive | inactive | inactive | inactive | inactive | inactive |  | inactive |  | inactive | inactive | inactive |  |  |  |  | 
3 | CCCCC(CC)CNC(=O)CC(C)OC(=O)CCC(=O)O (centres undefined) |  | inactive | inactive | inactive | inactive | inactive | inactive | inactive | inactive |  | inactive |  | inactive | inactive | inactive | inactive |  |  |  | 
4 | CC(=O)N(CC(O)CO)c1c(I)c(C(=O)NCC(O)CO)c(I)c(C(=O)NCC(O)CO)c1I (centres undefined) |  | inactive | inactive | inactive | inactive | inactive |  | inactive | inactive |  | inactive |  | inactive | inactive |  | inactive | inactive | inactive | inactive | 
5 | C/C=C(\C)C(=O)OCC/C=C\CC |  | inactive | inactive | inactive | inactive | inactive | inactive | inactive | inactive |  | inactive |  | inactive | inactive | inactive | inactive |  | inactive |  | 
6 | CCCCCCCC/C=C\CCCCCCCC(=O)OC[C@@H](O)[C@H]1OC[C@H](O)[C@H]1O |  |  |  | inactive | inactive | inactive | inactive |  | inactive |  |  |  | inactive | inactive | inactive |  |  | inactive | inactive | inactive
7 | CC(C)C(=O)Nc1cccc(C(F)(F)F)c1 |  | inactive | inactive | inactive | inactive | inactive |  | inactive | inactive |  | inactive |  | inactive | inactive |  | inactive |  |  |  | 
8 | CCN(CC)C(=O)C1CN2CCc3cc(OC)c(OC)cc3C2CC1OC(C)=O (centres undefined) |  | inactive | inactive | inactive | inactive | inactive | inactive | inactive | inactive |  | 237 nM (active) | inactive | inactive |  |  | inactive |  |  |  | 
9 | CC(CC(=O)O)CC(C)(C)C (centres undefined) |  | inactive | inactive | inactive | inactive | inactive |  |  | inactive | inactive | inactive | inactive | inactive | inactive | inactive | inactive | inactive | inactive | inactive | 
10 | Cc1ccc(C(=O)C(=O)O)cc1C | inactive | inactive | inactive | inactive | inactive | inactive | inactive |  | inactive |  | inactive |  | inactive | inactive | inactive | inactive |  |  |  | 
11 | COc1ccc(OC)c(NC(=O)CC(C)=O)c1 |  | inactive | inactive | inactive | inactive | inactive | inactive | inactive |  |  | inactive |  | inactive | inactive |  | inactive |  | inactive |  | 
12 | Nc1nc(=O)n([C@@H]2O[C@H](CO)[C@@H](O)[C@@H]2F)cc1I |  | inactive | inactive | inactive | inactive | inactive | inactive | inactive | inactive |  |  |  | inactive |  | inactive | inactive |  |  |  | 
13 | CCOC(=O)CC#N | inactive | inactive | inactive | inactive | inactive | inactive | inactive | inactive | inactive | inactive | inactive |  | inactive |  |  | inactive |  | inactive | inactive | 
14 | CC(C)=CC(C)(C)C |  | inactive | inactive | inactive | inactive | inactive | inactive |  |  | inactive | inactive | inactive | inactive | inactive |  | inactive |  | inactive |  | 
15 | C=CCOCC(CO)(COCC=C)COCC=C |  |  | inactive | inactive | inactive | inactive | inactive | inactive | inactive |  |  |  | inactive | inactive |  | inactive |  | inactive |  | inactive
16 | CCCCCN(CCCOC)C(=O)C(CCC(=O)O)NC(=O)c1ccc(Cl)c(Cl)c1 (centres undefined) | inactive | inactive | inactive | inactive |  | inactive | inactive |  | inactive |  |  |  | inactive | inactive | inactive | inactive |  |  |  | 
17 | CO/N=C(/C(=O)N[C@@H]1C(=O)N2C(C(=O)O)=C(Cn3nnc(C)n3)CS[C@H]12)c1csc(N)n1 |  | inactive | inactive | inactive | inactive | inactive | inactive |  |  | inactive |  |  | inactive | inactive | inactive | inactive |  | inactive |  | 
18 | CCOC(=O)C(=O)c1csc(NC=O)n1 |  | inactive | inactive | inactive | inactive | inactive | inactive |  | inactive |  |  | inactive | inactive | inactive | inactive | inactive |  |  |  | 
